Drawing on PubChem BioAssay AID504915 (The Scripps Research Institute Molecular Screening Center, 2011), this text covers activation for 24 compounds.

This is one part of the list. A number with no mark means an inactive call. The source made the active and inactive calls. Rule as the data show it: active = activation above about 17%; inactive = the rest.

Sequence of 5-hydroxytryptamine receptor 5A (Homo sapiens) (P47898 whole entry, looked up): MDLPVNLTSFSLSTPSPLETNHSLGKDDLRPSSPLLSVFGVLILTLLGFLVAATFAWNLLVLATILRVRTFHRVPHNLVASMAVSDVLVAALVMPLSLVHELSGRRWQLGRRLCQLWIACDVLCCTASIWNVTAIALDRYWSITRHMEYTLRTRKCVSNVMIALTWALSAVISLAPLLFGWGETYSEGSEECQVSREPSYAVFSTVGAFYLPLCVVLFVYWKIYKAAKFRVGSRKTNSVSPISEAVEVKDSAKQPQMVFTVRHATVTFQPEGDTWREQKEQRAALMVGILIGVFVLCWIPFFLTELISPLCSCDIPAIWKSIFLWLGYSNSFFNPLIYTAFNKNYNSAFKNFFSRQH

The assay addresses 5-hydroxytryptamine receptor 5A (Homo sapiens) (UniProt P47898). The assay can be described thus: activation of human 5-HT5A receptor – cell-based, luminescence, confirmation (AID 504915).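 Also: 0% = cells with vehicle only and 100% = full reference agonist response.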 The conditions noted are these: HTR5A agonist cell assay, at 9.3 µM, active compounds read high.
For `COc1cc2c(-c3ccc4c(c3)OCO4)c(-c3ccsc3)oc(=O)c2cc1OC`, the activation is -0.88%. In the case of `CN(c1ccccc1)S(=O)(=O)c1cc(C(=O)N2CCN(c3ncccn3)CC2)ccc1Cl` it was -3.34%. For `Cc1c(C(=O)OCC(=O)N(CCC#N)c2ccccc2)oc2c1ccc1ccccc12`, the activation is 61.4% (active). As for `CC1CCN(S(=O)(=O)c2nnc(NC(=O)COc3ccccc3F)s2)CC1`, the activation was -0.56%. In the case of `COc1ccc2[nH]cc(CCN3C(=O)c4ccc(C(=O)O)cc4C3=O)c2c1` it was -2.36%. Turning to `CC(C)CC(=O)N/C(N)=N/c1nc2ccccc2s1`, the activation is -0.51%. The figure for `O=C(CNCc1ccco1)Nc1cc(S(=O)(=O)N2CCOCC2)ccc1N1CCCC1` is -0.44%. In the case of `C/C(=N\NC(=O)CNc1cccc2ccccc12)c1ccc(Br)s1`, the activation is 1.77%.

As to `Cc1ccc(-c2csc(SCC(=O)Nc3cc(C)on3)n2)cc1`, the activation was 2.91%. `COc1cccc(OCC(=O)Nc2ccccc2C(N)=O)c1`: the activation is 26.9% (active). As for `c1ccc(-n2nc3ccccc3n2)cc1`, the activation was 1.33%.

Turning to `Cc1ccc(CN2CCN(Cc3ccc(OCCO)cc3)CC2CCO)o1` (centres undefined), the activation is 2.89%.

`CCn1nc(C(=O)OCC(=O)N2c3ccccc3CC2C)c2ccccc2c1=O` (centres undefined): the activation is -1.95%.

With `CNC(=S)N/N=C/c1ccc(OCc2ccccc2)c(Br)c1`, the activation is 0.4%. The figure for `CC(NC(=O)c1cc(-c2ccccc2)on1)c1ccccc1` (centres undefined) is -0.01%; for `Cc1c(C(=O)OCC(=O)N2CCCC2=O)oc2ccccc12` it is 3.43%. In the case of `O=C(OC12CC3CC(CC(C3)C1)C2)c1ccc(NCc2cc(O)ccc2O)cc1` it was 7.13%. Take `COc1ccc(S(=O)(=O)N2CCN(CC(=O)N3c4ccccc4CC3C)CC2)cc1OC` (centres undefined): the activation is 5.85%. With `CC(=O)c1c(C)[nH]c(C(=O)OCC(=O)Nc2c(C)cccc2C)c1C`, the activation is 1.01%. `CCOc1ccc(NC(=O)Nc2cc(C)on2)cc1`: the activation is -2.78%. The figure for `COC(=O)c1cc(S(=O)(=O)N2CCN(c3cc(C)ccc3C)CC2)c[nH]1` is 0.19%.

Consider `Cc1oc2c(F)c(F)c(F)c(F)c2c1S(=O)(=O)Nc1cccc(C(F)(F)F)c1`, for which the activation was -4.5%. In the case of `CNc1nnc(-c2ccco2)s1` it was 0.94%; in that of `CCCN(CCc1ccccc1)C1CCc2c(O)cccc2C1` (centres undefined), 37.2% (active).
